# Screens as filed in PubChem BioAssay.
# Only some compounds are listed: those with a hit (about 12% of all), similar ones and a draw of the others.
# HP1b chromo inh: HTS for Inhibitors of HP1-beta Chromodomain Interactions with Methylated Histone Tails; AlphaScreen HP1-beta / biotin-H3K9me3 peptide binding; Potency, µM (series often up to 114 µM), without a hit: at the top dose activity change, negative = inhibition, most hits filed as inhibitors; hit rate 0.56% among 390,000; AID 540317, 2011; further: nearly all actives have a fitted effect of over 70% in size
#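 AlphaScreen: HP1-beta (50 nM) preformed 30 min with biotin-H3(1-18)K9me3 peptide (50 nM) in PBS pH 7.4, 0.01% Tween-20. Compound added for 30 min at RT, then streptavidin donor/nickel chelate acceptor beads (10 ug/mL) for 30 min.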
# JMJD2A Tudor inh: qHTS Assay for Inhibitors of JMJD2A-Tudor Domain | AlphaScreen JMJD2A-Tudor / H3K4me3 peptide binding | hit rate 4.4% among 390,000 | Potency, µM (doses to about 114 µM), without a hit: at the highest dose activity change, negative = inhibition, actives largely listed as inhibitors; further: on the % scale 0 is the no-effect control and ±100 the full control effect; nearly all actives have a fitted effect of over 50% in size
# G9a block: qHTS Assay for Inhibitors of Histone Lysine Methyltransferase G9a; hit rate 8.8% among 350,000; Potency, µM (series often up to 102 µM), without a hit: top-dose activity, negative = inhibition, usual class: inhibitors; Histone-lysine N-methyltransferase EHMT2 (Homo sapiens), Q96KQ7; G9a H3K9 monomethylation, AlphaScreen, 2 h; AID 504332, 2011; further: on the % scale 0 is the no-effect control and ±100 the full control effect; nearly all actives have a fitted effect of over 75% in size
#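 G9a (20 nM) was preincubated 15 min with compound, then reacted 2 h at room temperature with 500 nM biotin-H3K9 peptide and 20 µM SAM. Monomethyl-H3K9 detected by AlphaScreen using anti-H3K9me1 antibody.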
# Sfp inh: qHTS Assay for Inhibitors of Bacillus subtilis Sfp phosphopantetheinyl transferase (PPTase) | 4'-phosphopantetheinyl transferase ffp (Bacillus subtilis), Q9F4F7 | Biochemical Sfp PPTase activity, qHTS | Potency, µM, for inactives: largest response in the series, negative = inhibition, usual class: inhibitors | hit rate 3.5% among 310,000 | AID 1490, 2009;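 further: the enzyme is Sfp with the accession as filed and its product quenches rhodamine fluorescence; 0% = enzyme reaction without inhibitor and -100% = no enzyme wells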
#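 Buffer: 50 mM Hepes-Na pH 7.6, 10 mM MgCl2, 0.01% Nonidet P-40, 0.01% BSA. Enzyme 15 nM, pre-exposed to compound 15 min; substrates then added and fluorescence change tracked over 30 min.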
# BAZ2B block: qHTS Assay for Inhibitors of BAZ2B; Bromodomain adjacent to zinc finger domain protein 2B (Homo sapiens), Q9UIF8; AlphaScreen BAZ2B-H3K14Ac peptide displacement; Potency, µM (series often up to 114 µM), inactives show top-dose activity change, negative = inhibition, usual class: inhibitors; hit rate 4.4% among 360,000; further: on the % scale 0 is the no-effect control and ±100 the full control effect; nearly all actives have a fitted effect of over 60% in size
#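 AlphaScreen displacement of biotin-H3(5-23)K14Ac peptide (50 nM final) from BAZ2B (50 nM final) in PBS pH 7.4, 0.01% Tween-20; complex preformed 30 min RT, then compounds (top 110 uM) 30 min RT, beads 20 min dark.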
# L3MBTL1 inh: qHTS Assay for the Inhibitors of L3MBTL1 | Lethal(3)malignant brain tumor-like protein 1 (Homo sapiens), Q9Y468 | AlphaScreen L3MBTL1–H3K9me1 peptide binding | Potency, µM (doses to about 57.1 µM), for inactives: top-dose activity, negative = inhibition, usual class: inhibitors | hit rate 0.66% among 230,000 | AID 485360, 2010; further: on the % scale 0 is the no-effect control and ±100 the full control effect; nearly all actives have a fitted effect of over 60% in size
# Target sequence (Q9Y468 whole entry, looked up): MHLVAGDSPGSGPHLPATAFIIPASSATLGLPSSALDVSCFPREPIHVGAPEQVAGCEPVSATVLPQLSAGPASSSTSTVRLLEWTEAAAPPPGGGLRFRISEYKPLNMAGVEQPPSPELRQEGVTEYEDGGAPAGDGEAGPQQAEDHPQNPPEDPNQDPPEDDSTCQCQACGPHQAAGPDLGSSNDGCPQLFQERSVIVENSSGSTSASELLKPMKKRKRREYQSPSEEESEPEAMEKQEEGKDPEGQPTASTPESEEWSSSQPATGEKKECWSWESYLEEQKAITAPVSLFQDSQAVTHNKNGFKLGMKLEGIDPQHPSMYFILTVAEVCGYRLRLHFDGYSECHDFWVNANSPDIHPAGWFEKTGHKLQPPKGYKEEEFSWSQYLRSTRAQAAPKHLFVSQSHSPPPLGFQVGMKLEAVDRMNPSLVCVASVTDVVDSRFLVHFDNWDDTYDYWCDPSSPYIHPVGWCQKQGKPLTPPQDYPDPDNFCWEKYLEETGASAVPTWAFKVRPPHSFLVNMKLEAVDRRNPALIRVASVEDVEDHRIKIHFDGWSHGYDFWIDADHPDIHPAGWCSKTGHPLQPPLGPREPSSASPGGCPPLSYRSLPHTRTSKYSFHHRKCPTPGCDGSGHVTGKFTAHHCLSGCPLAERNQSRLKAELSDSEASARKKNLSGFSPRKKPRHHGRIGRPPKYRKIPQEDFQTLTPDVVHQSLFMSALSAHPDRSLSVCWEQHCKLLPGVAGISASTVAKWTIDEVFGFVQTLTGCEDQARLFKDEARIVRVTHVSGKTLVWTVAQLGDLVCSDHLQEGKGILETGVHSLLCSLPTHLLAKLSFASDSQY
#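 AlphaScreen assay: L3MBTL1 (50 nM final) was preincubated 30 min at room temperature with biotinylated H3(1-15)K9me1 peptide (75 nM final), then 30 min with library compounds; streptavidin donor and nickel chelate acceptor beads (10 ug/mL final) added, 30 min dark.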
# * marks the source's active call; other numbers are inactive results; ? = inconclusive; . = no result shown; [ ] = dose if it differs, or a comment. The call rests on the fitted dose curve; in most records, active means well fitted curve in the direction sought with a large enough effect; inconclusive means small, poorly fitted or top-dose-only effect, or another doubt; inactive means no such curve, though single readings can be large; an effect the other way counts as inactive or inconclusive. Potency means the concentration at half of the fitted maximal effect.
SMILES,HP1b chromo inh,JMJD2A Tudor inh,G9a block,Sfp inh,BAZ2B block,L3MBTL1 inh
O=C(CC(=O)Nc1ccccc1F)Nc1ccc2nc3n(c(=O)c2c1)CCCCC3,23%,-6%,-7%[59 µM],.,-11%,.
OCC1(CCc2ccccc2)CCN(Cc2cnc(N3CCCC3)s2)CC1,6%,-23%,-43%,50µM*,-18%,-26%
CCOc1ccc(C(=O)NC(=S)Nc2cccnc2)cc1,20%,-7%,?,?,-14%,0%
O=C(O)c1ccccc1Cc1ccccc1,.,.,.,2%,.,.
Cc1cc(C)nc(NS(=O)(=O)c2ccc(NC(=O)COc3ccc(Cl)cc3C)cc2)n1,40%,-10%,10µM*,.,5%[57.1 µM],.
CCOC(=O)c1oc2ccc(CNC3CCCCC3)c(Cl)c2c1C,?,4µM*,10µM*,0%,?,7%
Cn1c(SCC(=O)NC2CCCC2)nc2c(c1=O)SCC2,33%,-19%,12%,-4%,-14%,.
Cc1ccc(S(=O)(=O)Cn2nnnc2C(C(C)C)N2CCN(Cc3ccco3)CC2)cc1 (configuration not stated),24%,-9%,7%,11%,-6%,-1%
Cc1ccc(S(=O)(=O)NCCOC(=O)Nc2sc(=S)n(C)c2C)cc1,?,-9%,32µM*,56µM*,?,.
COc1ccc(NC(=O)c2cc(-c3ccccc3O)no2)cc1,-16%,?,13µM*,.,-28%,.
Cc1ccc(N(CC(=O)NCc2ccco2)C(=O)CCC(=O)Nc2ccccn2)c(C)c1,11%,-14%,22µM*,21%,-14%,.
CCCCCSc1nnc(-c2cc(Br)ccc2N)c(=O)[nH]1,39%,-9%,45µM*,5%,2%,-1%
NC1=C(Cl)C(=O)c2ccccc2C1=O,-19%,89µM*,.,.,.,.
CCc1ccccc1NC(=O)COC(=O)c1cccs1,5%,-8%,16%[59 µM],11%,9%,.
CN(CCOc1ccccc1Cl)Cc1ccccc1,?,22µM*,10µM*,?,56µM*,2%
Cc1cc(C(=O)N/N=C/c2ccc(O)c([N+](=O)[O-])c2)n[nH]1,30%,-7%,38%[59 µM],7%,2%,5%
O=[N+]([O-])c1cnc(Sc2ccncn2)s1,-2%,-22%,10µM*,?,-20%,6%
[O-]/[N+](=C/c1ccc(F)cc1)c1ccc(Cl)cc1,4%,-23%,11µM*,40µM*,-33%,.
Nc1nc(NC(=O)c2ccco2)nn1-c1ccccc1,19%,-29%,32%[59 µM],0%,-2%,2%
Cc1ccc(Oc2nc3c(c(=O)n(Cc4ccccc4Cl)c(=O)n3C)n2C)cc1C,5%,-10%,-4%[59 µM],.,-2%,.
CCOC(=O)c1ccc(NC(=O)N2CCN(c3ccccc3OC)CC2)cc1,-6%,79µM*,0%,-1%,-28%,-9%
O=C(COc1ccccc1)Nc1cccc(-c2nc3cc4ccccc4cc3[nH]2)c1,50%,1%,64%[12.7 µM],14%,-3%,1%
CCOC(=O)C1(Cc2cccc(Cl)c2)CCCN(C(=O)C(C)(C)C)C1 (configuration not stated),33%,2%,.,4%,-2%,62%
Cc1sc(N/N=C/c2cccnc2)nc1-c1ccccc1,-7%,50µM*,.,-99%,?,-19%
COc1ccc2nc(SCC(=O)N3CCNC3=O)[nH]c2c1,29%,2%,-45%,12%,-27%,-4%
SMILES,HP1b chromo inh,JMJD2A Tudor inh,G9a block,Sfp inh,BAZ2B block,L3MBTL1 inh
CCOc1cc(/C=C2\N=C3CCCCCN3C2=O)ccc1O,31%,-12%,?,8%,-17%,-13%
CCN1C(=O)/C(=C2/C=Cc3cc(C)ccc3N2CC)N(C)C1=S,?,16µM*,11µM*,?,40µM*,-10%
Oc1ccc(O)c(-c2cnns2)c1,8.9µM*,3.2µM*,?,?,-7%,0%
CC(C)Nc1nc(NC(N)=S)nc(NC(C)(C)C)n1,6%,-14%,8.9µM*,-4%,-12%,-11%
CCCCc1nc2c(c3c1C[C@H](C)OC3)CN(C(=O)NCc1ccco1)CC2,.,.,.,3%,.,.
Cc1cccc(CNC(=O)c2ccc(NC(=O)C3=CSCCO3)cc2)c1,8%,20µM*,-9%[59 µM],16%,-17%,.
CCOc1ccc(C(=O)NCC(=O)N2CCN(Cc3ccccc3)CC2)cc1,31%[57 µM],0%,.,.,.,5%
COC(=O)c1cc(-c2ccccc2)sc1N,?,?,4.5µM*,40µM*,?,.
CCCCCCn1c(SCCN2CCOCC2)nc2c1c(=O)[nH]c(=O)n2C,4%,3%,-8%[59 µM],-6%,-3%,16%
CN(C)c1ccc(/C=N/NC(=O)C[n+]2ccccc2)cc1,-3%,-12%,.,.,.,.
CCC(c1nnnn1Cc1ccccc1)N(Cc1ccco1)Cc1cc2cc(OC)ccc2[nH]c1=O (configuration not stated),23%,-28%,17%[2.33 µM],-22%,-35%,-11%
CN(C)CCCN(Cc1ccccc1)C(=S)Nc1cccc(C(F)(F)F)c1,33%,-8%,71µM*,-12%,-6%,-4%
CCN(CCCNC(=O)CNC(=O)Cn1cnc2ccccc2c1=O)c1ccccc1,12%,-17%,2.2µM*,-3%,-7%,.
COc1cc2[nH]c(=S)n(NC(=O)c3ccccc3)c(=O)c2cc1OC,19%,89µM*,?,-27%,?,.
COc1cccc(C(=O)NCCS(=O)(=O)NCc2cccnc2)c1,10%,-8%,50µM*,.,11%,0%
